Like-named read-outs stand apart in the source and are kept apart here.

Holding throughout (parameters): species or system human, MV4-11 + K-562 + COLO205 + SK-N-BE2 + OVCAR-8
In one experiment the test system is AKT1. The settings on record: read-out: apparent Kd, n = 1.
A further experiment relates to AKT3. The conditions noted are these: read-out: apparent Kd; compound concentrations:100 nM and 1000 nM (sheet 'Samples'); n = 1.
Another experiment has as its system DDX3X;DDX3Y. The settings on record: read-out: apparent Kd; compound concentrations:100 nM and 1000 nM (sheet 'Samples'); n = 1.
The subject of the next experiment is RIOK2. The settings on record: read-out: apparent Kd, n = 1.
Another experiment has as its system ADRBK1. The settings on record: read-out: apparent Kd, compound concentrations: 100 nM and 1000 nM (sheet 'Samples'), n = 1.
For another experiment, the system named is MAP2K2. The settings on record: read-out: apparent Kd, compound concentrations: 100 nM and 1000 nM (sheet 'Samples'), n = 1.
The next experiment relates to NNT. The conditions noted are these: read-out: apparent Kd, n = 1.
A further experiment concerns AKT2. The settings on record: read-out: apparent Kd, compound concentrations: 100 nM and 1000 nM (sheet 'Samples'), n = 1.
The next experiment concerns MAP2K1. The settings on record: read-out: apparent Kd, compound concentrations: 100 nM and 1000 nM (sheet 'Samples'), n = 1.
Another experiment concerns NCL. The conditions noted are these: read-out: apparent Kd; compound concentrations: 100 nM and 1000 nM (sheet 'Samples'), CATDS: 0.116162101404393; n = 1.
The next experiment concerns PIK3C3. The settings on record: read-out: apparent Kd; compound concentrations: 100 nM and 1000 nM (sheet 'Samples'), CATDS: 0.115592517664726; n = 1.
A further experiment has as its system PIK3CB. The conditions noted are these: read-out: apparent Kd; compound concentrations: 100 nM and 1000 nM (sheet 'Samples'), CATDS: 0.13740958062808101; n = 1.
For the next experiment, the system named is PYGL. The settings on record: read-out: apparent Kd, compound concentrations: 100 nM and 1000 nM (sheet 'Samples'), n = 1.
The next experiment relates to TAOK3. The settings on record: read-out: apparent Kd; compound concentrations: 100 nM and 1000 nM (sheet 'Samples'), CATDS: 0.106339903242866; n = 1.
The subject of the next experiment is CDK6. The settings on record: read-out: apparent Kd; compound concentrations: 100 nM and 1000 nM (sheet 'Samples'), CATDS: 0.111886140460168; n = 1.
The next experiment relates to EGFR. The conditions noted are these: read-out: apparent Kd, n = 1.
Another experiment deals with NQO1. The conditions noted are these: read-out: apparent Kd; compound concentrations: 100 nM and 1000 nM (sheet 'Samples'), CATDS: 0.17840078958021699; n = 1.
In another experiment the test system is RIPK2. The conditions noted are these: read-out: apparent Kd; compound concentrations: 100 nM and 1000 nM (sheet 'Samples'), CATDS: 0.17953871866569099; n = 1.
The subject of the next experiment is ERBB3. The settings on record: read-out: apparent Kd; compound concentrations: 100 nM and 1000 nM (sheet 'Samples'), CATDS: 0.13947545743424; n = 1.
Another experiment has as its system NQO2. The settings on record: read-out: apparent Kd; compound concentrations: 100 nM and 1000 nM (sheet 'Samples'), CATDS: 0.16308472458482501; n = 1.
The test system of another experiment is AGK. The conditions noted are these: read-out: apparent Kd; compound concentrations:100 nM and 1000 nM (sheet 'Samples'); n = 1.
A further experiment deals with HSP90B1. The settings on record: read-out: apparent Kd; compound concentrations:100 nM and 1000 nM (sheet 'Samples'); n = 1.
For another experiment, the system named is MTHFD1. The settings on record: read-out: apparent Kd; compound concentrations:100 nM and 1000 nM (sheet 'Samples'); n = 1.
The subject of a further experiment is CSNK1D. The settings on record: read-out: apparent Kd; compound concentrations: 100 nM and 1000 nM (sheet 'Samples'), CATDS: 0.21502598337996101; n = 1.
The subject of another experiment is CSNK1E. The settings on record: read-out: apparent Kd; compound concentrations: 100 nM and 1000 nM (sheet 'Samples'), CATDS: 0.16970430448232399; n = 1.
The subject of the next experiment is GSK3A. The settings on record: read-out: apparent Kd; compound concentrations: 100 nM and 1000 nM (sheet 'Samples'), CATDS: 0.23143029559655601; n = 1.
Setting [1] is: compound concentrations:100 nM and 1000 nM (sheet 'Samples').

Consider `COc1cccc(C2=C(Nc3cccc(O)c3)C(=O)NC2=O)c1` [SB-390771], for which the potency estimated from few doses in the experiment on AKT1 (setting [1]) was 2060 nM; with AKT3, 1930 nM; in the experiment on DDX3X;DDX3Y it was 2110 nM; in the experiment on RIOK2 (setting [1]), 2460 nM.

Turning to `Cc1cc(N2Cc3ccccc3C2)nc(Nc2ccc(S(=O)(=O)N3CCOCC3)cc2)n1.Cl` [GSK1669917A], the potency estimated from few doses in the experiment with ADRBK1 (CATDS: 0.38079622737555602) is 1290 nM; in the experiment on MAP2K2 (CATDS: 0.29465532437802699), 2170 nM; in the experiment on NNT (compound concentrations: 100 nM and 1000 nM (sheet 'Samples'), CATDS: 0.33555608244827101), 1640 nM.

For the molecule `Cc1nc(Nc2cnn(C3CCNCC3)c2)nc2c1N(C)C(=O)c1cc3ccccc3cc1N2C` [HTH-01-015], the potency estimated from few doses was 1310 nM in the experiment with AKT1 (compound concentrations: 100 nM and 1000 nM (sheet 'Samples'), CATDS: 0.123501580073808); 1870 nM in the experiment with AKT2 (CATDS: 0.10314044451286999); 2060 nM in the experiment with MAP2K1 (CATDS: 9.8973729248026707E-2); 1580 nM with MAP2K2 (CATDS: 0.112091584059978); 1470 nM in the experiment on NCL; 1480 nM in the experiment with PIK3C3. Further, the potency estimated from few doses with PIK3CB was 1080 nM; in the experiment on PYGL (CATDS: 9.7642966529981307E-2), 2120 nM; in the experiment with TAOK3 it was 1760 nM.

Regarding `CCS(=O)(=O)c1ccc(OC)c(Nc2ncc(-c3ccccc3Cl)o2)c1` [GW622055X], the potency estimated from few doses is 1780 nM with ADRBK1 (CATDS: 0.49324160998550998); 1680 nM in the experiment with RIOK2 (compound concentrations: 100 nM and 1000 nM (sheet 'Samples'), CATDS: 0.50694616971053197).

For `Cn1cncc1-c1ccc2ncnc(Nc3ccc(OCc4ccccc4)cc3)c2c1` [GW320571X], the potency estimated from few doses with AKT2 (CATDS: 0.134297871058083) was 1180 nM; with CDK6 it was 1880 nM; in the experiment with EGFR (compound concentrations: 100 nM and 1000 nM (sheet 'Samples'), CATDS: 0.20286097232099201), 545 nM; in the experiment with MAP2K2 (CATDS: 0.118156666202673), 1610 nM; in the experiment with NQO1, 676 nM; with PYGL (CATDS: 0.12425140919606401), 1420 nM. Further, the potency estimated from few doses in the experiment with RIPK2 is 668 nM.

As to `Cn1c(=O)c(F)c(Nc2ccc(I)cc2F)c2c(=O)n(OC[C@H](O)CO)cnc21` [TPKI-16], the potency estimated from few doses in the experiment with ADRBK1 (CATDS: 0.13244009116627101) is 1780 nM; in the experiment with ERBB3 it was 1370 nM; with MAP2K1 (CATDS: 0.50931897145829497), 12.2 nM; in the experiment on MAP2K2 (CATDS: 0.45776902126379299), 15 nM; in the experiment with NQO2, 677 nM.

For the molecule `CS(=O)(=O)CCNCc1ccc(-c2ccc3ncnc(Nc4ccc(OCc5ccccc5)c(Cl)c4)c3c2)o1.Cl` [GW574783B_PKIS1], the potency estimated from few doses with AGK was 1950 nM; in the experiment with EGFR (setting [1]), 156 nM; with HSP90B1 it was 1710 nM; in the experiment on MTHFD1, 1950 nM; in the experiment with NNT (setting [1]), 1200 nM.

For `Clc1ccc(CNc2nccc(-c3cnn4ncccc34)n2)cc1` [GW781673X], the potency estimated from few doses in the experiment on AKT1 (compound concentrations: 100 nM and 1000 nM (sheet 'Samples'), CATDS: 0.20624871442291401) is 1400 nM; with CSNK1D it was 1290 nM; in the experiment with CSNK1E, 2140 nM; in the experiment with GSK3A, 1130 nM; in the experiment on RIOK2 (compound concentrations: 100 nM and 1000 nM (sheet 'Samples'), CATDS: 0.18913150983507701), 1670 nM.

As for `Cn1cc(C2=C(c3cn(-c4ccccc4)c4ccccc34)C(=O)NC2=O)c2ccccc21` [RO0318564-000], the potency estimated from few doses in the experiment with AKT1 (compound concentrations: 100 nM and 1000 nM (sheet 'Samples'), CATDS: 1) is 2080 nM.

(Values after publication PMC11062922 (Nature Chemical Biology, 2023).)
